Counter-ions that a name gives are not always drawn. Like-named read-outs stand apart in the source and are kept apart here. In all, about 5,300 compounds went through this assay and about 130 (2.5%) showed an effect of 50% or more. Shown is part of a subset that was picked to be rich in strong results.
Tested on: M. mycetomatis strain mm55
Conditions: primary screen, metabolic activity vs growth control, 96 h, 2 µM, inhibitor
[1] = Madurella mycetomatis metabolic activity at 2µM (%)

SMILES | % viability [%] | % viability [1] [%]
CCCCCCc1ccc(O)cc1O [ONC0000355, hexylresorcinol] | 72.69 | 
Cc1cccc(-c2[nH]c(C(C)(C)C)nc2-c2ccc3c(c2)OCO3)n1 [ONC0005219, sb505124] | 129 | 
CS(=O)(=O)c1ccc(Oc2cc(F)cc(C#N)c2)c2c1[C@H](O)C(F)(F)C2 [ONC0001118, pt2385] | 47.48 | 
CC[C@@]1(C2O[C@@H](C3O[C@@](O)(CO)[C@H](C)C[C@@H]3C)C[C@@H]2C)CC[C@H]([C@]2(C)CC[C@]3(C[C@H](O)[C@@H](C)[C@@H]([C@@H](C)[C@@H](OC)[C@H](C)C(=O)O)O3)O2)O1 (stereo partly shown) [ONC0004087, monensin sodium] | 133.1 | 
CCn1c(=O)n([C@H]2CCCN(c3nccc(-c4cc5ccccc5o4)n3)C2)c2ccccc21 [ONC0001458, tcf2] | 58.53 | 
CCCN1C[C@@H](NS(=O)(=O)N(CC)CC)C[C@@H]2Cc3c(O)cccc3C[C@H]21 [ONC0000942, quinagolide hydrochloride] | 65.37 | 
O=C1OC2(c3cc(I)c(O)c(I)c3Oc3c2cc(I)c(O)c3I)c2c(Cl)c(Cl)c(Cl)c(Cl)c21 [ONC0002798, rose bengal sodium salt] |  | 83.07
CC(=O)N[C@H]1[C@H]([C@H](O)[C@H](O)CO)OC(C(=O)O)=C[C@@H]1N=C(N)N [ONC0004525, zanamivir relenza] | 62.68 | 
Nc1ncnc2c1ncn2[C@H]1O[C@@H](C(=O)N2CCN(CC(=O)Nc3cccc4c3CNC4=O)CC2)[C@H](O)[C@@H]1O [ONC0001619, eb47] | 55.83 | 
CC(O)COC[C@H]1O[C@@H]2O[C@H]3[C@H](O)[C@@H](O)[C@@H](O[C@H]4[C@H](O)[C@@H](O)[C@@H](O[C@H]5[C@H](O)[C@@H](O)[C@@H](O[C@H]6[C@H](O)[C@@H](O)[C@@H](O[C@H]7[C@H](O)[C@@H](O)[C@@H](O[C@H]8[C@H](O)[C@@H](O)[C@@H](O[C@H]1[C@H](O)[C@H]2O)O[C@@H]8COCC(C)O)O[C@@H]7COCC(C)O)O[C@@H]6COCC(C)O)O[C@@H]5COCC(C)O)O[C@@H]4COCC(C)O)O[C@@H]3COCC(C)O (stereo partly shown) [ONC0003826, hydroxypropylbetacyclodextrin] | 73.6 | 
CCCCCCCCCCCCOS(=O)(=O)O [ONC0002181, sodiumdodecylsulfate] |  | 96.71
C[N+]1(C)CCC(=C(c2ccccc2)c2ccccc2)CC1 [ONC0004508, diphemanil methylsulfate] | 48.99 | 
CC1=C(C(=O)O)N2C(=O)[C@@H](NC(=O)[C@H](N)C3=CCC=CC3)C2SC1 (stereo partly shown) [ONC0000708, cephradine] | 86.49 | 
CCC(C/C=C/c1ccccc1)(c1ccccc1)N(C)CC1CC1 (stereo not drawn) [ONC0003075, igmesine] | 61.21 | 
N#Cc1cnc2cnc(NCc3cccnc3)cc2c1Nc1ccc(F)c(Cl)c1 [ONC0001337, tcs7006] | 78.74 | 
CN1CCN(C(=O)CN[C@@H]2C[C@H]2c2ccc(OCc3ccccc3)cc2)CC1 [ONC0000424, rn1] | 85.6 | 
CC(C)(C)[C@@]1(O)CCN2C[C@@H]3c4ccccc4CCc4cccc(c43)[C@H]2C1 [ONC0002006, butaclamolhcl] | 90.12 | 
CCc1cc(-c2n[nH]c(C)c2-c2ccc3c(c2)OCCO3)c(O)cc1O [ONC0003616, cct018159] | 49.48 | 
CCOC(=O)c1ccc(N)cc1 [ONC0003279, benzocaine] | 69.74 | 
CCNC(=O)c1[nH]nc(-c2cc(Cl)c(O)cc2O)c1-c1ccc(OC)cc1 [ONC0005116, ver49009] | 88.78 | 
CC(NC(=O)CCc1nc(=O)c2ccccc2[nH]1)c1ccccc1 (stereo not shown) [ONC0005174, me0328] | 117.9 | 
CCCCCCCCCCCCCCOS(=O)(=O)O [ONC0003317, sodium tetradecyl sulfate] | 84.61 | 
CCO/N=C(/C(=O)N[C@@H]1C(=O)N2C(C(=O)O)=C(Sc3nc(-c4cc[n+](C)cc4)cs3)CS[C@H]12)c1nsc(NP(=O)(O)O)n1 [ONC0002991, ceftarolinefosamil] | 80.17 | 
CC(C)Oc1cccc(CC(=O)N2CCC[C@](CC[N+]34CCC(c5ccccc5)(CC3)CC4)(c3ccc(Cl)c(Cl)c3)C2)c1 [ONC0001589, sr140333] | 65.88 | 
Cc1c(S(=O)(=O)O)oc2c1C(=O)C(=O)c1c-2ccc2c1CCCC2(C)C [ONC0003377, sodiumtanshinoneiiasulfonate] | 55.5 | 
OC[C@H]1O[C@H](O[C@H]2O[C@H](CO)[C@@H](O)[C@H](O)[C@H]2O)[C@H](O)[C@@H](O)[C@@H]1O [ONC0003487, trehalose] | 42.59 | 

SMILES | % viability [%] | % viability [1] [%]
C1CCC(/N=C(\NC23CC4CC(CC(C4)C2)C3)N2CCOCC2)CC1 [ONC0002564, pnu37883] | 92.95 | 
NC[C@H]1O[C@H](O[C@H]2C(O[C@@H]3O[C@H](CO)[C@@H](O)[C@H]3O)[C@@H](O)[C@H](N)C[C@@H]2N)[C@H](N)[C@@H](O)[C@@H]1O (stereo partly shown) [ONC0002301, ribostamycin sulfate] | 111.7 | 
Nc1nc2c(c(=O)[nH]1)NC(CNc1ccc(C(=O)N[C@@H](CCC(=O)O)C(=O)O)cc1)CN2 (stereo partly shown) [ONC0005519, tetrahydrofolicacid] | 129.8 | 
FCc1ccc(OCCOc2ccc(Cl)cc2Cl)c(Cl)n1 [ONC0000095, cym50260] | 81.52 | 
CCCCCCCCCC(=O)OCCN1CCN(CCCN2c3ccccc3Sc3ccc(C(F)(F)F)cc32)CC1 [ONC0003289, fluphenazine decanoate] | 48.22 | 
O=c1[nH]c(=O)n([C@H]2C[C@H](O)[C@@H](CO)O2)cc1F [ONC0002845, floxuridine] | 24.01 | 
COc1ccc([C@]2(O)CC[C@@H](N3CC[C@@H](NC(=O)CNC(=O)c4cccc(C(F)(F)F)c4)C3)CC2)cn1 [ONC0000726, incb 3284] | 81.5 | 
CCNC(=O)[C@@H]1CCCN1C(=O)[C@H](CCCNC(=N)N)NC(=O)[C@H](CC(C)C)NC(=O)[C@@H](C)NC(=O)[C@H](Cc1ccc(O)cc1)NC(=O)[C@H](CO)NC(=O)[C@H](Cc1c[nH]c2ccccc12)NC(=O)[C@H](Cc1c[nH]cn1)NC(=O)[C@@H]1CCC(=O)N1 [ONC0002202, alarelin acetate] | 212.3 | 
CCN(CC)CCNC(=O)COc1ccc(OC)cc1 [ONC0000676, mefexamide hydrochloride] | 93.51 | 
CCCCCCCCCCCCCCCC(=O)OC[C@H](O)[C@H]1OC(=O)C(=O)C1O (stereo partly shown) [ONC0004072, ascorbyl palmitate] | 135.5 | 
c1ccc2c(c1)[I+]c1ccccc1-2 [ONC0002720, diphenyleneiodonium] | 44.4 | 
NC[C@H]1O[C@H](O[C@H]2[C@H](O[C@@H]3O[C@H](CO)[C@@H](O)[C@H]3O)[C@@H](O)[C@H](N)C[C@@H]2N)[C@H](N)[C@@H](O)[C@@H]1O [ONC0001104, ribostamycin sulfate] | 39.68 | 
COCCNC(=O)COc1ccc(OCCNC[C@H](O)COc2ccccc2)cc1 [ONC0001450, zd7114] | 94.55 | 
O=C(CCCS)NC1CCN(C(=O)COc2ccc(Cl)cc2Cl)CC1 [ONC0005166, krasg12c inhibitor 6] | 98.75 | 
OC[C@H]1O[C@@H](O[C@@H]2[C@H](O)[C@@H](O)[C@H](O[C@H]3[C@H](O)[C@@H](O)C(O)O[C@@H]3CO)O[C@@H]2CO)[C@H](O)[C@@H](O)[C@H]1O (stereo partly shown) [ONC0004130, 4galactosyllactose] | 126.3 | 
COc1ccc(NS(=O)(=O)c2ccc(I)cc2)cc1N1CCN(C)CC1 [ONC0001661, sb258585] | 76.38 | 
Oc1cc2c(cc1O)C(Cc1cccc3ccccc13)NCC2 (stereo not shown) [ONC0001928, ys49] | 88.3 | 
O=C(O)/C=C/c1c[nH]cn1 [ONC0003737, cisurocanicacid] | 146.4 | 
CCS(=O)(=O)N(C)[C@@H]1c2cc(C#N)ccc2OC(C)(C)[C@H]1O.CCS(=O)(=O)N(C)[C@H]1c2cc(C#N)ccc2OC(C)(C)[C@@H]1O [ONC0001571, chromanol] | 78.85 | 
c1ccc(C(O[C@@H]2CCCN(CCc3ccc4c(c3)OCO4)C2)c2ccccc2)cc1 [ONC0003094, zamifenacin] | 77.83 | 
COC(=O)[C@H]1[C@@H](C)[C@@H](OC)C=CO[C@@]2(C)Oc3c(C)c(O)c4c(O)c(cc(O)c4c3C2=O)NC(=O)/C(C)=C\C=C/[C@@H](C)[C@@H](O)[C@@H](C)[C@H](O)[C@@H]1C [ONC0003453, rifamycin sv sodium salt] | 53.39 | 
c1ccc(NCc2ccc(CNc3ccccn3)cc2)nc1 [ONC0004550, wz 811] | 63.57 | 
c1cnc(NCc2ccc(CNc3ncccn3)cc2)nc1 [ONC0002000, msx122] | 83.13 | 
Nc1ncn([C@H]2C[C@H](O)[C@@H](CO)O2)c(=O)n1 [ONC0003115, decitabine] | 79.17 | 
COc1ccc(NS(=O)(=O)c2ccc(N=Nc3ccc(O)c(C(=O)O)c3)cc2)nn1 [ONC0003399, salazodine] | 47.95 | 
O=C(CCCN1CCC(n2c(O)nc3ccccc32)CC1)c1ccc(F)cc1 [ONC0002014, benperidol] | 79.93 | 
